In PubChem BioAssay (NCATS) one finds Potency data, which are given here for 40 compounds.

Records with an inconclusive call do not appear. Entries that show only a call come without a potency. The source made the active and inactive calls. The call rests on the fitted dose curve; in most records, active means well fitted inhibition curve with a large enough effect; inconclusive means small, poorly fitted or top-dose-only effect; inactive means flat fitted curve, though single readings scatter.
Potency means the concentration at half of the fitted maximal effect.

The target of the assay is Dual specificity protein kinase CLK4 (Homo sapiens) (UniProt Q9HAZ1). In words: qHTS Assay for Inhibitors of CDC-like Kinase 4 (Kinase-Glo Assay) (AID 1770). Further: nearly all actives have a fitted effect of over 65% in size. Particulars: recombinant Clk4, Kinase-Glo ATP depletion luminescence; series mostly up to 66.7 µM. As for the experimental part: NIH Molecular Libraries Probe Production Centers Network [MLPCN] NIH Chemical Genomics Center [NCGC] MLPCN Grant: 1R03MH084827-01 Assay Submitter (PI): Tom Misteli NCGC Assay Overview: Clk4 (Invitrogen, cat# PV3839) was assayed using ATP and the RS repeat peptide (AnaSpec cat # 61722) as substrates. Following the Clk4 reaction, the remaining ATP levels were detected using Promega Kinase-Glo technology wherein the remaining ATP from the kinase reaction is detected using Ultra-Glo luciferase and D-luciferin which generates a bioluminescence signal from the ATP. The positive control for the assay was TG003 (Sigma-Aldrich, cat# 300801-52-9) which has been described as an inhibitor of Clk 4[1].
Chain of Dual specificity protein kinase CLK4 (Homo sapiens) (Q9HAZ1 whole entry, looked up): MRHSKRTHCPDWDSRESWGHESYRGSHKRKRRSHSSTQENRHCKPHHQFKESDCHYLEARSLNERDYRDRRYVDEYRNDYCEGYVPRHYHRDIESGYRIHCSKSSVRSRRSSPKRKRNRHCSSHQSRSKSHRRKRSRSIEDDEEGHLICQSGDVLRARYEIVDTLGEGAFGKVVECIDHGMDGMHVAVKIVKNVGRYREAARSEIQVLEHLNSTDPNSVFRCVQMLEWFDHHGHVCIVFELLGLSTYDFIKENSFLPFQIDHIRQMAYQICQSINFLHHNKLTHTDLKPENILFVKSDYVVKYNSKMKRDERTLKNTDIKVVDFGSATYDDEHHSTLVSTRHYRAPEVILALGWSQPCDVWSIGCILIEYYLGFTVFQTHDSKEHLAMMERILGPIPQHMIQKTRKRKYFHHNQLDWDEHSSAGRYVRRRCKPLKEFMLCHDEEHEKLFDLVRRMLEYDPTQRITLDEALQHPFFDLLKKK
NCGC Assay Protocol Summary: Two uL/well of substrate-buffer solution (100 uM RS peptide, 1 uM ATP, 25 mM Tris pH7.5, 10 mM MgCl2, 0.5 mM EGTA, 2.5 mM DTT, 0.01% Triton X-100 final concentration) was dispensed into 1536-well, assay plates (Greiner, solid white medium-binding plates) with Aurora Discovery BioRAPTR Flying Reagent Dispenser (FRD; Beckton-Dickenson). Using a Kalypsys pin tool equipped with a 1536-pin tool, 23 nL of compound solution was transferred to the assay plate. One uL/ well Clk4-buffer solution (25 nM Clk4, 25 mM Tris pH 7.5, 10 mM MgCl2, 0.5 mM EGTA, 2.5 mM DTT, 0.01% Triton X-100, final concentrations) was then added using the FRD yielding a total kinase reaction volume of 3 uL/ well. After 4.5 hours of room temperature incubation, 3 uL Kinase-Glo reagent was added for a final assay volume of 6 uL/ well. Luminescence was detected with the ViewLux plate reader (Perkin Elmer, Waltham, MA) after 5 min incubation using a 5 second exposure time and 2x binning.
In general terms: In qHTS, concentration-response curves come from the screen itself.
Regarding `COCCn1c(=O)cnc2cnc(OC)nc21`, the Potency entry is “inactive”.
Turning to `CN1CCN(c2ncc3nc(-c4cccs4)c(=O)n(-c4ccccc4)c3n2)CC1`, the Potency result was “inactive”.
Consider `CN1CCN(c2ncncc2-c2ccccc2C(F)(F)F)CC1`, for which the Potency entry was “inactive”.
With `FC(F)(F)c1ccccc1-c1nc(NCc2cccs2)c2ccccc2n1`, the Potency entry is “inactive”.
The result for `COc1ccc(Oc2ncc3nc(-c4ccc(OC)cc4)c(=O)n(C4CC4)c3n2)cc1` reads “inactive”; that for `COCCn1c(=O)c(-c2ccccc2)nc2cnc(OC)nc21`, “inactive”; that for `Cn1c(=O)c(-c2cccs2)nc2cnc(OCc3ccccc3)nc21`, “inactive”.
Consider `Cc1cccc(CNc2nc(-c3ccc4c(c3)OCO4)nc3ccccc23)c1`, for which the Potency entry is “inactive”.
The result for `CS(=O)(=O)Nc1cccc(-c2ccc3ncnc(NC4CCNCC4)c3c2)c1` reads 11.2 µM (active); that for `CS(=O)(=O)Nc1cccc(-c2ccc3ncnc(N4CCNCC4)c3c2)c1`, 6.31 µM (active); that for `CCNc1ncc2nc(-c3ccc(OC)cc3)c(=O)n(CCOC)c2n1`, “inactive”.
Regarding `Cn1c(=O)c(-c2ccc(Cl)cc2)nc2cnc(N3CCOCC3)nc21`, the Potency result was “inactive”.
Consider `Cc1ccccc1-c1cc(NCCN2CCOCC2)ncn1`, for which the Potency result was “inactive”.
The result for `CN(C)c1ncc2nc(-c3ccc(F)cc3)c(=O)n(C)c2n1` reads “inactive”; that for `CN(Cc1ccco1)c1cc(-c2ccoc2)ncn1`, “inactive”; that for `Cc1nc2cnc(N3CCN(C)CC3)nc2n(Cc2ccc(F)cc2)c1=O`, “inactive”.
Consider `CC(=O)NCCNc1cc(-c2ccccc2C)ncn1`, for which the Potency entry was “inactive”.
The entry for `Cn1c(=O)c(-c2cccs2)nc2cnc(N3CCOCC3)nc21` is “inactive”; for `Clc1ccccc1-c1cncnc1NCc1cccs1` it is “inactive”.
On to `COCCn1c(=O)c(-c2cccc(C#N)c2)nc2cnc(N(C)C)nc21`, for which the Potency entry is “inactive”.
Take `COc1cccc(-c2ccc3ncnc(NCc4ccccc4)c3c2)c1`: the Potency is 2 µM (active).
The entry for `COc1ccc(-n2c(=O)c(-c3cccc(C#N)c3)nc3cnc(N4CCNCC4)nc32)cc1` is “inactive”; for `c1ccc(CNc2cc(-c3cccnc3)ncn2)cc1` it is 10 µM (active); for `CN1CCN(c2ncc3nc(-c4ccccc4)c(=O)n(CCc4ccccc4)c3n2)CC1` it is “inactive”.
On to `CN(C)c1ccc(-c2ccc3ncnc(-n4ccnc4)c3c2)cc1`, for which the Potency was 3.16 µM (active).
As to `Cc1ccccc1-c1ccc2ncnc(NC3CC3)c2c1`, the Potency is 11.2 µM (active).
The result for `N#Cc1cccc(-c2nc3cnc(N4CCOCC4)nc3n(C3CC3)c2=O)c1` reads “inactive”; that for `COCCn1c(=O)c(-c2ccccc2)nc2cnc(Oc3ccc(OC)cc3)nc21`, “inactive”; that for `COc1cccc(-c2cncnc2NC2CCNCC2)c1`, “inactive”.
As to `COc1ccccc1CNc1cc(-c2c(C)noc2C)ncn1`, the Potency is 15.8 µM (active).
For `CCNc1ncc2ncc(=O)n(C3CC3)c2n1`, the Potency was 14.1 µM (active).
Take `CN1CCN(c2ncnc3ccc(-c4ccccc4Cl)cc23)CC1`: the Potency is 25.1 µM (active).
As for `CN(C)c1ncc2nc(-c3cccc(C#N)c3)c(=O)n(CCC#N)c2n1`, the Potency result is “inactive”.
The entry for `COc1cccc(Cn2c(=O)c(-c3ccc(F)cc3)nc3cnc(OC)nc32)c1` is “inactive”; for `CNc1nc(-c2ccccc2CN(C)C)nc2ccccc12` it is “inactive”.
The result for `COc1ccc(-c2nc3cnc(N4CCOCC4)nc3n(C[C@H]3CCCO3)c2=O)cc1` reads “inactive”; that for `CN1CCN(c2ncc3nc(-c4cc(F)cc(F)c4)c(=O)n(C)c3n2)CC1`, “inactive”; that for `c1ccc(CNc2ncnc3ccc(-c4cccnc4)cc23)cc1`, 3.16 µM (active).
The figure for `O=c1c(-c2cc(F)cc(F)c2)nc2cnc(N3CCNCC3)nc2n1-c1ccccc1` is 15.8 µM (active).
For `Cc1cnc(CNc2ncncc2-c2c(C)noc2C)cn1`, the Potency result is “inactive”.
